From PubChem
PMK inhibit – inhibitors of Streptococcus pneumoniae phosphomevalonate kinase; purified PMK, PK/LDH-coupled NADH absorbance 340 nm; inhibition, % at 10 µM; hit rate 0.49% among 65,000; AID 539;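 active = top-ranked compounds by inhibition in the single 10 µM screen, taking a fixed number of the strongest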;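 also: 0% = full reaction with DMSO carrier and 100% = background rate without enzyme reaction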
Autofluor 339 – intrinsic fluorescence of library compounds, ex339/em460 – biochemical, MLSMR library, data from DPM-DC assay, artefact control, profiling panel | hit rate 5.5% among 65,000 | fluorescence fold increase at 10 µM | compound autofluorescence, ex339/em460 nm, NADH buffer; hits give high values; 1 = no-compound wells, NADH background | AID 709;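 active = at 10 µM, mean starting fluorescence two-fold or more over control wells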;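 also: signal is the first read of a kinetic run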
A340 absorber – absorbance at 340 nm; compound absorbance at 340 nm, fold over control; fold change at 10 µM; 65,000 tested, under 10 active; AID 708;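 active = at 10 µM dose, initial 340 nm absorbance at least 2 fold that of control wells; inactive = change under 2 fold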;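 also: initial absorbance extrapolated from kinetic A340 decline of NADH oxidation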
MK inhibit – S. pneumoniae mevalonate kinase inhibition; inhibition, % at 10 µM; hit rate 0.48% among 65,000; purified MK, PK/LDH-coupled NADH absorbance 340 nm;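 active = ranked among the strongest by inhibition in the single 10 µM screen, a fixed top-ranked set picked for dose follow-up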
DPM-DC inhibit – inhibitors of Streptococcus pneumoniae diphosphomevalonate decarboxylase; purified DPM-DC, PK/LDH coupled NADH fluorescence; calls only at 10 µM; hit rate 0.49% among 65,000; AID 556;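 active = the 320 compounds with the highest percent inhibition in the single-dose primary screen, excluding strongly autofluorescent ones, cut at about 32% in these data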;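 also: kinetic rate of NADH fluorescence loss reporting ADP formed by the decarboxylase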
NADH enzymes – blocks coupling enzymes of NAD/NADH assays | coupled PK/LDH NADH assays, four targets | hit rate 0.02% among 65,000 | IC50, µM (series often up to 10 µM), for the others: at the top dose inhibition;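 active = single-dose screening hits from any of four coupled enzyme assays that gave an IC50 when retested across doses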;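 also: the DPM-DC format reads NADH fluorescence rather than 340 nm absorbance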
Active calls of the source: *; i = inactive; · = no result shown; + = active, no number; ! = a repeat was not active. Only some compounds are listed: those with a hit (about 6.5% of all), similar ones and a draw of the others.

SMILES	PMK inhibit	Autofluor 339	A340 absorber	MK inhibit	DPM-DC inhibit	NADH enzymes
CCOC(=O)CSc1nc(-c2ccncc2)ccc1C#N	0	1.2	1.1	6	i	2%
COc1ccc2c(c1OC)C(=O)OC2C1c2c(cc3c(c2OC)OCO3)CCN1C (configuration not stated)	26*!	1.1	1	9	i	1%
Cc1cc(NC(=O)c2cc(C)on2)no1	9	1.1	1	8	i	7%
COc1ccc(-c2cc3nc(C4CCN(C(=O)OC(C)(C)C)CC4)c(C(=O)O)cn3n2)cc1	22	2.7*	1.1	1	i	15%
Cc1cccc(C)c1NC(=O)C(c1ccccc1)N1CCN(C(=O)c2ccco2)CC1 (configuration not stated)	18	1.1	0.99	0	+	29%
CCOc1ccc(-c2nnc(N)o2)cc1	10	1.1	1	2	i	4%
O=C1CCC(=O)N1CN(Cc1ccco1)CN1C(=O)CCC1=O	9	1.1	0.99	0	i	3%
Cc1ccc(NC(=O)N2C(=O)C3(OCCO3)c3ccccc32)cc1	9	1.1	1	2	i	4%
Cc1cc(OCc2nn[nH]n2)c2c(C)c(Cc3ccccc3)c(=O)oc2c1	12	3.9*	1.1	7	·	10%
CCOc1ccc2[nH]c(=O)c(CN(CC3COCCO3)C(=O)c3ccco3)cc2c1 (configuration not stated)	17	4*	1	5	·	11%
N#Cc1nc(-c2cccs2)oc1NCC1CCCO1 (configuration not stated)	0	2.3*	1.1	2	·	1%
CCC(C)NC(=O)c1c(N)n(/N=C/c2cccnc2)c2nc3ccccc3nc12 (configuration not stated)	5	3.1*	1.1	0	·	3%
Brc1ccccc1-c1nnc(CSc2nnc3sc4ccccc4n23)o1	5	1.1	1	3	i	3%
COc1ccc(CC(=O)N(Cc2cc3cc(OC)ccc3[nH]c2=O)C(C)C)cc1	8	2.6*	1.1	7	i	11%
Fc1ccc(-c2nc3nc4ccccc4nc3n2Cc2ccco2)cc1	8	1.4	1.1	2	i	4%
O=C(Nc1nc(NC(=O)c2ccco2)n(-c2ccccc2)n1)c1ccccc1	1	2.4*	1.1	0	·	1%
O=C(CSc1nnc(-c2ccc(S(=O)(=O)N3CCCC3)cc2)o1)NCc1ccco1	8	1.1	1	15	i	8%
CCOC(=O)CNc1c(-c2ccc(Cl)cc2)nc2cnccn12	20	4.9*	1.1	0	·	10%
CCOC(=O)N1CCN(c2cc(C)nc3nc(C)nn23)CC1	4	2.1*	1	5	·	5%
O=C1CC(O)(C(F)F)Oc2ccc3ccccc3c21 (configuration not stated)	7	3.7*	1	13	·	10%
O=S(=O)(c1cccc(-c2cn3cccnc3n2)c1)N1CCCCCC1	12	3.6*	1.1	5	·	9%
O=C(NCC(c1cccnc1)N1CCN(c2ccccc2F)CC1)c1cccc(Cl)c1 (configuration not stated)	14	1.1	1	0	i	5%
O=c1c2ccccc2nc2n1CCN2Cc1ccc(Cl)cc1	1	2.2*	1	9	·	5%
COC(=O)c1c(-c2ccccc2)csc1NC(=O)c1ccco1	10	4.9*	1	0	·	5%
COc1ccccc1NC(=O)c1ccccc1NS(=O)(=O)N1CCCC1	5	1.4	1.1	3	i	7%
SMILES	PMK inhibit	Autofluor 339	A340 absorber	MK inhibit	DPM-DC inhibit	NADH enzymes
O=C(Nc1ccc2oc(-c3ccncc3)nc2c1)c1cccs1	5	2	1	4	·	2%
CCOC(=O)N1CCN(S(=O)(=O)N(C)C)CC1	3	0.87	0.98	4	i	6%
CCn1c(=N)c(C(=O)OC)cc2c(=O)n3ccccc3nc21	17	3.7*	1	6	·	12%
C=CCn1c(-c2cccs2)nc2ccccc21	6	3.1*	1	10	·	8%
CCOC(=O)c1ccccc1NC(=O)c1cccs1	4	1.1	1	7	i	4%
COc1ccccc1-c1nnc(NC(=O)OCC(C)C)s1	12	1.4	1	8	i	9%
COC(=O)c1cc2c(=O)n3ccccc3nc2n(C(C)C)c1=N	0	3.9*	1	4	·	2%
CCc1nnc(NC(=O)CSc2nnc(Cc3ccccc3)n2Cc2ccccc2)s1	20	1.1	0.95	2	i	7%
CN(c1ccc(Cl)cc1)c1cc(=O)n(C)c2ccccc12	5	1.3	1.1	2	i	3%
Cc1c(Cl)cccc1NC(=O)c1cc(C2CC2)on1	12	1	1.1	10	i	10%
OCCNc1nc(-c2ccccc2)c2ccccc2n1	12	2.4*	1	3	·	8%
CCOC(=O)N1CCN(Cc2nc3c(c(=O)n(C)c(=O)n3C)n2CCCc2ccccc2)CC1	7	1.1	1	5	i	4%
COC(=O)c1ccccc1S(=O)(=O)N(Cc1cc2ccc(OC)cc2[nH]c1=O)CC1CCCO1 (configuration not stated)	25*	1.2	1.1	0	i	10%
O=C1c2ccccc2NC2CCCCCN12 (configuration not stated)	13	3*	0.99	9	·	3%
CCOC(=O)c1cc2c(=O)n3cccc(C)c3nc2n(Cc2ccccc2Cl)c1=N	9	1.9	1	7	i	7%
CCOC(=O)c1sc(=NC(=O)c2cc(OC)c(OC)c(OC)c2)n(C)c1C	9	4.3*	1.1	6	·	8%
COc1ccc2c(c1)CCc1c(C(=O)Nc3cc(C)n(Cc4ccc(Cl)cc4)n3)noc1-2	15	3.7*	1.1	3	i	8%
Cc1cc(C)c2c(=O)n(CC(=O)NCCCN3CCN(c4ccccc4F)CC3)sc2n1	8	1.3	1	27	+	11%
CC1=C(C(=O)Nc2cccc(C)n2)C(c2ccc3c(c2)OCO3)C2=C(CC(c3ccco3)CC2=O)N1 (configuration not stated)	3	2.3*	1.1	1	i	7%
CCCCc1nc(N2CCOCC2)c(C#N)c2c1COC(C)(C)C2	9	2.3*	1	3	·	6%
COc1cccc(C(=O)Nc2cc(=O)n(C)c(=O)n2C)c1	8	0.66	1.1	5	i	13%
COCCn1c(-c2ccc(-c3ccccc3Cl)o2)nc2c1c(=O)[nH]c(=O)n2CC(C)C	13	2.1*	1.1	12	·	13%
COc1cc(C2C(C#N)=C(C)NC3=C2C(=O)CC(C)(C)C3)cc(OC)c1O (configuration not stated)	0	1.1	1.1	1	+	12%
COC(=O)c1ccc2c(c1)N(Cc1nc(-c3cccc(C)c3)oc1C)C(=O)C1CCCN21 (configuration not stated)	11	1.9	1.1	5	i	12%
